# In PubChem BioAssay (NCI):
# This is part of a sample that, as a whole, favours compounds with a hit. Of some 79,000 tested, about 15% had one in any assay. A number with no mark means an inactive call. The source made the active and inactive calls. Cut-off read from the data, not from the text of the source: active = growth inhibition above about 70%; inactive = the rest.
# Key:
# [1] = NCI Yeast Anticancer Drug Screen. Data for the rad50 strain (AID 155);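 note: 0% = growth of vehicle-only cultures of the same strain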; settings: S. cerevisiae rad50 strain growth inhibition; at 50.0 µM; active compounds read high
# In short: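 Genetically altered yeast (DNA repair pathway); compound treatment; growth inhibition vs vehicle ctrl.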
# [2] = NCI Yeast Anticancer Drug Screen. Data for the mec2-1 strain (AID 157); settings: S. cerevisiae mec2-1 strain, at 50.0 µM, active compounds read high
# In short: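 Growth inhibition is read against vehicle-treated controls after compound exposure of the mec2-1 yeast strain, which is defective in DNA damage repair or cell cycle control.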
# [3] = NCI Yeast Anticancer Drug Screen. Data for the sgs1 mgt1 strain (AID 161);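 note: 0% = growth of cultures given vehicle only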; settings: S. cerevisiae sgs1 mgt1 strain, at 50.0 µM, active compounds read high
# In short: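 Growth of a repair-deficient yeast mutant was monitored after compound treatment and expressed as inhibition relative to vehicle-treated cultures.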
# [4] = NCI Yeast Anticancer Drug Screen. Data for the cln2 rad14 strain (AID 165);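 note: 0% = growth equal to vehicle treated cultures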; settings: S. cerevisiae cln2 rad14 strain, at 50.0 µM, active compounds read high
# In short: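 Growth inhibition, relative to vehicle-treated controls, is the read-out. The test organism is a yeast strain with defined genetic alterations, cln2 rad14.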
# [5] = NCI Yeast Anticancer Drug Screen. Data for the bub3 strain (AID 167); settings: S. cerevisiae bub3 mutant strain, at 50.0 µM, active compounds read high
# In short: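 Yeast carrying a defined mutation is treated with each compound, and growth is compared with that of vehicle-exposed cells to give inhibition.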
# [6] = NCI Yeast Anticancer Drug Screen. Data for the mlh1 rad18 strain (AID 175); settings: S. cerevisiae mlh1 rad18 strain growth inhibition; at 50.0 µM; active compounds read high
# In short: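 Cells of a genetically altered yeast strain, deficient in DNA damage repair, were treated with compound. Their growth was then compared with that of vehicle-treated cultures to give inhibition.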
Compound,growth inhibition [1],growth inhibition [2],growth inhibition [3],growth inhibition [4],growth inhibition [5],growth inhibition [6]
O=C(CCBr)Nc1ccc(Cl)cc1C(=O)c1ccccc1,6.65%,5.5%,10.2%,-2%,54.8%,-5.95%
CC(C)CCC1C(=O)NC(=O)NC1=O,-0.2%,-6.15%,-15.4%,8.1%,-4.05%,-1.15%
CS(=O)(=O)c1ccc(COP(N)(=O)N(CCCl)CCCl)cc1 (stereo not given),17.1%,-8.05%,-0.95%,11.3%,-4.2%,17.7%
COP(=O)(OC)C1(c2ccccc2)C2C3CCC(C3)C21 (stereo not given),1.75%,21.7%,2.65%,-7%,14.8%,17.8%
COP(=O)(OC)O/C(=C(/OP(=O)(OC)OC)c1ccccc1)c1ccccc1,35.5%,14.3%,0.1%,24.1%,-1.35%,25.1%
C[C@]12CCC(=O)C=C1CC[C@@H]1[C@@H]2CC[C@]2(C)C(=O)[C@H](n3ccnc3)C[C@@H]12,-1.35%,2.45%,0.9%,3.2%,-1.2%,5.65%
O=[N+]([O-])c1ccc(SSC(Cl)(Cl)Cl)cc1,33%,94.2% (active),93.5% (active),13.4%,78.5% (active),84.4% (active)
C=C[CH2][Sn]([Br])([c]1ccccc1)[c]1ccccc1,99.3% (active),99.2% (active),99.2% (active),98.8% (active),98.8% (active),99.3% (active)
CC1OC(=O)C2CC3CCCCC3C(/C=C/C3CCCC(C)N3C)C12 (stereo not given),1.2%,-11.2%,-11.2%,28.4%,-10.4%,-2.35%
NC(c1ccccc1)C(Cl)c1ccccc1 (stereo not given),-6.9%,-54.3%,3.15%,-20.8%,14.9%,-7.55%
S=C=Nc1cccc2ccccc12,-13.7%,-11.8%,-10.1%,17.5%,-6.45%,-6.1%
C1=CC2C=CC(C=C1)[PH+]2c1ccccc1.[C-]#[O+].[C-]#[O+].[C-]#[O+].[C-]#[O+].[C-]#[O+].[Cr] (stereo not given),-30.4%,2.1%,-9.25%,21.4%,-2.15%,-9.35%
CCP(c1ccccc1)c1ccccc1,-0.4%,12.4%,13.1%,0.95%,-40.8%,-12%
CCOC(=O)C1C(=O)NC2CCC(=O)CC21c1ccc2c(c1)OCO2 (stereo not given),10.7%,-9.5%,-1.8%,-3.55%,23.9%,11.2%
C1C[N-]CC[N-]1.C1C[N-]CC[N-]1.N#CS.[Ni+2],5.1%,5.65%,1.4%,-11.9%,7.6%,-5.4%
Nc1ccc(S(=O)(=O)F)cc1,-22%,-54%,-34.6%,16.8%,-35.3%,-22.2%
CO/C(=N/N1CC1C(F)(F)F)c1ccncc1 (stereo not given),-34.8%,19.2%,-51.9%,11.8%,1.65%,8%
CCC(=O)N/N=C(\N)N[N+](=O)[O-],-16.1%,-6.55%,-20.5%,-83.6%,-3.1%,-9.65%
O=C(Nc1ccccc1)Nc1ccc(N(CCCl)CCCl)cc1,21.8%,18.6%,10.8%,13.5%,13.7%,31.8%
N#CCO,-3.7%,11.3%,-9.1%,-5.4%,-3.4%,-5.65%

Compound,growth inhibition [1],growth inhibition [2],growth inhibition [3],growth inhibition [4],growth inhibition [5],growth inhibition [6]
CC(Cl)CN1CCN(CC(C)Cl)CC1 (stereo not given),2.95%,-16.7%,34.4%,4.4%,31.9%,-10.3%
Cc1ccc(Cl)c2c1CC(=[N+]=[N-])C2=O,10.2%,5.2%,8.7%,-0.45%,10.5%,7.15%
C=C1CCN2CC[C@@H](OC(=O)/C(C)=C\C)[C@@H]12,1.65%,1.3%,7.1%,-1.9%,12.9%,-22.1%
CC(Oc1ccc(-c2ccccc2)cc1)C(=O)O (stereo not given),-14.8%,-1.25%,-9.25%,-4.8%,-13.1%,-23.4%
CNCCc1ccccc1,26%,6.05%,14.3%,14.6%,-33.8%,-3.05%
Cc1ccc(NC(=O)c2cc3ccccc3cc2O)c(C)c1,17.1%,-16.1%,20.7%,8.75%,17.9%,21.8%
Cc1ccc(OP(=O)(Oc2ccc(C)cc2)Oc2ccc(C)cc2)cc1.Cc1ccc(OP(=O)(Oc2ccc(C)cc2)Oc2ccc(C)cc2)cc1.[Cl][Ni][Cl],23.5%,35.8%,29.4%,4.2%,38.4%,59.3%
Nc1cccnc1,-29.1%,-35.5%,23.8%,-1.55%,-23.6%,-5.65%
Nc1nc(CC(N)C(=O)O)c[se]1 (stereo not given),56.8%,28.4%,21.1%,5.35%,21.3%,11%
F[C](F)(F)[Hg][c]1ccccc1,99.3% (active),99.7% (active),99.5% (active),98.8% (active),99.5% (active),99.3% (active)
CCCCOP(O)(=S)OCCCC.[Tb],-19%,14.6%,-14.6%,29.1%,-14.8%,17.9%
CC(Cl)CNC1c2ccccc2CC1O (stereo not given),-4.4%,-7.8%,-1.45%,-18.6%,-6.4%,5.45%
NC1=C(c2nc(-c3cc4ccccc4oc3=O)cs2)C(c2ccco2)c2c(c3ccccc3oc2=O)O1 (stereo not given),-3.15%,-9.9%,-21.4%,-38.8%,4.1%,-14.3%
Cc1ccc([NH-])c([NH-])c1.[Cl][Pt+2][Cl],22.1%,0.25%,30.4%,12.3%,-2.85%,13.7%
CCOP(=O)(Cc1ccc(Cl)cc1)OCC,33.8%,7.9%,17.6%,21.4%,15.2%,8.05%
COc1cccc(N2CCNCC2)c1,-5.2%,-12.6%,12.4%,4.2%,-6.6%,25.1%
C=CC1CN2CCC1CC2C(O)c1ccnc2ccccc12 (stereo not given) (tested in a mixture with another compound),-3.9%,-17.1%,-5.4%,-4.05%,-1.4%,1.75%
C=CCC1(C(=C)C)C(=O)NC(=O)NC1=O,6.05%,6.05%,1.4%,2.75%,-13.8%,-11.3%
C=CCNC(=S)/N=C/c1c(O)[nH]c(=O)[nH]c1=O,-64.8%,-50.4%,-44.9%,-47%,-15.8%,-44.1%
CCOC(=O)C(Cc1ccc(N(CCCl)CCCl)cc1)NC(=O)C(NC(C)=O)C(C)C (stereo not given),36.9%,13.3%,33.2%,17.4%,29.7%,28.4%
